Compounds without any hit were thinned out: in the full panel of roughly 79,000, 15% have a hit. The source made the active and inactive calls. Cut-off read from the data, not from the text of the source: active = growth inhibition above about 70%; inactive = the rest.
Experiment: NCI Yeast Anticancer Drug Screen. Data for the rad14 strain (AID 159);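 note: 0% = growth of vehicle-treated control cultures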
Details: S. cerevisiae rad14 strain growth inhibition; at 3.7 µM; hits give high values
Summary of the method: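 Growth inhibition vs vehicle controls; genetically altered yeast strain (DNA damage repair defect) treated with test compounds.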

Compound | growth inhibition
CC1CCN(CCC(=O)c2ccc(Cl)cc2)CC1 | 36% (inactive)
CCCCCCCCCCCCCCC(C(=O)[O-])[n+]1ccccc1 (stereo unspecified) | 13% (inactive)
CNC1C(OC2C(OC3C(O)C(O)C(N=C(N)N)C(O)C3N=C(N)N)OC(C)C2(O)CO)OC(CO)C(O)C1O (stereo unspecified) | 4% (inactive)
O=C(O)c1ccccc1-c1ccccc1C(=O)Nc1ccc2c(c1)Cc1ccccc1-2 | 9% (inactive)
O=[N+]([O-])c1cccc2nc3ccccc3c(NCCCN3CCOCC3)c12 | 98% (active)
C=CC(C)(O)CCC1C(=C)C(O)CC2C(C)(C)CCCC12C (stereo unspecified) | -20% (inactive)
CN1c2ccc(Cl)cc2C(=O)NC1c1ccc([N+](=O)[O-])s1 (stereo unspecified) | -3% (inactive)
[O-][n+]1c2ccc(O)cc2nc2ccc(Br)cc21 | 7% (inactive)
O=C1c2ccccc2-c2nc3ccccc3nc21 | -39% (inactive)
CCCCN1C(=O)N(c2ccc(OCC)cc2)C2N(CCCC)C1C(C)(C)C2(C)C (stereo unspecified) | -6% (inactive)
CO[C@H]1C[C@](C)(O)Cc2cc3c(c(O)c21)C(=O)c1c(O)cc2c(c1C3=O)O[C@@H]1O[C@@]2(C)[C@H](O)[C@@H](N(C)C)[C@@H]1O | -44% (inactive)
COc1cc2c(cc1[N+](=O)[O-])C(=O)C(Br)(Br)CCC2 | 44% (inactive)
O=C1OC(CCl)CN1/N=C/c1ccc([N+](=O)[O-])o1 (stereo unspecified) | 0% (inactive)
CN(C)CCOc1ccc2c(c1)C/C(=C/c1ncc([N+](=O)[O-])n1C)C2=O | 51% (inactive)
CCCCCCCCCCCCCCCCCCN(C)CC(COP(=O)([O-])OCC[N+](C)(C)C)OC (stereo unspecified) | 4% (inactive)
CC(C)c1ccccc1NC(=O)/C(Cl)=C(\Cl)C(=O)O | 2% (inactive)
O=[N+]([O-])C(=C(Sc1ccccc1)Sc1ccccc1)C(Cl)=C(Cl)Cl | 7% (inactive)
C(=C\c1ccccc1)/COc1ccccc1C(N1CCOCC1)n1nc2ccccc2n1 (stereo unspecified) | 0% (inactive)
O=C1C(Nc2ccccc2)=C(Oc2ccccc2)C(=O)c2ccccc21 | 0% (inactive)
CCN(CC)CCN1C(=O)c2cccc3cc(OC)cc(c23)C1=O | 1% (inactive)
CN(C)Cc1cc(N=Nc2ccc(Cl)cc2)cc(CN(C)C)c1O | 13% (inactive)

Reference: PubChem BioAssay (NCI)
